According to PubChem BioAssay AID2685 (National Center for Advancing Translational Sciences (NCATS), 2010):
Out of some 320,000 compounds screened, about 2,100 (0.66%) were called active. Roughly 53% stayed inconclusive and do not appear here. The sample holds actives, similar compounds and a random draw of the others, so the mix is not that of the screen. Calls come from the whole dose curve; as a rule, active = well fitted inhibition curve with a large enough effect in the signal ratio, with a control signal flat (not every such curve was filed as active); inconclusive = small, poorly fitted or top-dose-only effect, or effect the other way, or a change in a side signal; inactive = flat fitted curve, though single readings scatter; the % refers to the signal ratio.

test: qHTS Assay for Lipid Storage Modulators in Drosophila S3 Cells; conditions: BODIPY lipid droplet fluorescence, 18-24 h, cells fed with added oleic acid; cell number change: measured here: cell count max response; series mostly up to 46.1 µM; lipid storage change, negative = inhibition: at the top concentration;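 for cell number change: cells counted by Cell Tracker Red CMTPX staining in the red channel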; for lipid storage change, negative = inhibition: % is set by controls: 0 for no effect and ±100 for the full control effect
Procedure, shortened: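 Laser-scanning cytometry quantifies lipid droplet accumulation (500–530 nm total intensity; droplet/cell object ratio) in oleic acid-fed (400 uM added) Drosophila S3 cells treated with a concentration series. 20 uM Triacsin C defined 100% inhibition.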
Potency is the fitted concentration of half-maximal effect.

Q: Which “outcome” value does the source give for `COc1cccc(C(=O)N2CCN(C(=O)C3COc4ccccc4O3)CC2)c1` (centres undefined) here?
A: The value was “inactive”.

Q: For `CC(C)CN=C(NS(=O)(=O)c1ccccc1)C(Cl)(Cl)Cl`, which Potency is on record?
A: The Potency was 18.4 µM (active).

Q: With `COc1cc(S(=O)(=O)NCc2ccncc2)c(OC)cc1Cl` as the compound, how does the “lipid storage change, negative = inhibition” value read?
A: The value was 15.4% (inactive).

Q: And the cell number change?
A: Its cell number change is 12.7%.

Q: With `COC(=O)CN(c1cccc(OC)c1)S(C)(=O)=O` as the compound, how does the Potency read?
A: The Potency was 16.4 µM (active).

Q: What about the cell number change of the same compound?
A: Its cell number change is -6.69%.

Q: With `Cc1nc(C)c(C(=O)Nc2ccccc2)s1` as the compound, how does the “lipid storage change, negative = inhibition” value read?
A: The value was 2.24% (inactive).

Q: What about the cell number change of the same compound?
A: Its cell number change is 13.8%.

Q: Which “lipid storage change, negative = inhibition” value does the source give for `Cc1cccc(-n2c(=S)[nH]c3nc4c(cc3c2=O)COC(C)(C)C4)c1` here?
A: The value was -10.4% (inactive).

Q: What about the cell number change of the same compound?
A: The cell number change was 18.9%.

Q: What does the source list for `COC(=O)CCC(=O)Nc1ccc(Br)cc1`?
A: lipid storage change, negative = inhibition: -11.3% (inactive); cell number change: -3.41%

Q: For `O=C(Oc1ccccc1/C=C\C(=O)c1cc2ccccc2o1)c1ccccc1`, which Potency is on record?
A: The Potency was 14.6 µM (active).

Q: Which “lipid storage change, negative = inhibition” value does the source give for `C[C@H](NC(=O)[C@H]1N2C(=O)c3ccccc3C2SC1(C)C)C(=O)N1CCC[C@H]1C(=O)O` (some centres undefined) here?
A: The value was 26.5% (inactive).

Q: With `CCC(C)C1NC(=S)N(C2CCCCC2)C1=O` (centres undefined) as the compound, how does the “lipid storage change, negative = inhibition” value read?
A: The value was 3.53% (inactive).

Q: What about the cell number change of the same compound?
A: Its cell number change is -20.3%.

Q: With `Cc1ccc(C(C)C)c(OCC(=O)Nn2c(C)nc3ccccc3c2=O)c1` as the compound, how does the “outcome” value read?
A: Its value is “inactive”.

Q: What does the source list for `NC(=O)/C=C\c1cn(-c2ccccc2)nc1-c1ccc2c(c1)OCCO2`?
A: lipid storage change, negative = inhibition: 33.5% (inactive); cell number change: 13.6%

Q: Which “lipid storage change, negative = inhibition” value does the source give for `Cc1cccc(C(=O)Nc2ccc(N3CCN(S(C)(=O)=O)CC3)cc2)c1` here?
A: The value was -0.275% (inactive).

Q: What about the cell number change of the same compound?
A: Its cell number change is 1.55%.

Q: Which “outcome” value does the source give for `CCn1c(=O)c(C(=O)Nc2ccccc2C)c(O)c2ccccc21` here?
A: The value was “inactive”.

Q: What about the cell number change of the same compound?
A: Its cell number change is 4.59%.

Q: Which results are given for `Cc1cccc(OC2CCN(Cc3c(C(=O)N4CCCC4)nc4ccccn34)CC2)c1`?
A: lipid storage change, negative = inhibition: 28.5% (inactive); cell number change: 17.9%

Q: Which “lipid storage change, negative = inhibition” value does the source give for `NCc1cc2c3c(c1)CCCN3CCC2` here?
A: Its value is 0.546% (inactive).

Q: Which “outcome” value does the source give for `CCc1ccc2[nH]c(=O)c(CN(CCN(CC)CC)C(=O)Nc3ccccc3OC)cc2c1` here?
A: Its value is “inactive”.

Q: And the cell number change?
A: The cell number change was 22.1%.

Q: For `COc1cc(/C=C2\C(=N)N3N=CSC3=NC2=O)ccc1OS(=O)(=O)c1ccccc1`, which Potency is on record?
A: The Potency was 2.06 µM (active).

Q: And the cell number change?
A: Its cell number change is -21.2%.

Q: Which “lipid storage change, negative = inhibition” value does the source give for `O=C1c2cc(Cl)ccc2OC2(CCNCC2)C12CC(c1ccccc1)=NO2` (centres undefined) here?
A: The value was -6.62% (inactive).

Q: And the cell number change?
A: Its cell number change is 8.66%.

Q: With `CCOC(=O)C1CCN(C(=O)CC(NS(=O)(=O)c2ccc(OC)cc2)C(C)C)CC1` (centres undefined) as the compound, how does the “lipid storage change, negative = inhibition” value read?
A: The value was 8% (inactive).

Q: What about the cell number change of the same compound?
A: The cell number change was 5.69%.

Q: What does the source list for `O=C(COc1ccccc1Cl)Nc1ccc(S(=O)(=O)N2CCOCC2)cc1`?
A: lipid storage change, negative = inhibition: -23.5% (inactive); cell number change: -11.3%

Q: What does the source list for `CN(C(=O)/C=C/c1ccc([N+](=O)[O-])s1)c1ccccc1`?
A: lipid storage change, negative = inhibition: -2.6% (inactive); cell number change: 5.5%

Q: For `CC(C)C(NC(=O)C12CC3CC(CC(C3)C1)C2)C(=O)N/N=C/C1=C(N2CCOCC2)C(=C\c2cccc([N+](=O)[O-])c2)/CC1` (centres undefined), which “lipid storage change, negative = inhibition” value is on record?
A: Its value is 13% (inactive).

Q: What about the cell number change of the same compound?
A: The cell number change was 9.26%.

Q: Which “lipid storage change, negative = inhibition” value does the source give for `CCCNc1nc(N)nc(-c2cc(Cl)ccc2OC)n1` here?
A: Its value is 5.2% (inactive).

Q: And the cell number change?
A: Its cell number change is 5.2%.

Q: For `Cc1ccc(C)c(NS(=O)(=O)c2ccc(-c3ccc(=O)[nH]n3)o2)c1`, which “lipid storage change, negative = inhibition” value is on record?
A: The value was -0.445% (inactive).

Q: What about the cell number change of the same compound?
A: The cell number change was -3.63%.

Q: Which results are given for `COc1c(Br)cc2c(C)c(C(=O)O)oc2c1Br`?
A: lipid storage change, negative = inhibition: -6.54% (inactive); cell number change: 24.7%

Q: For `N#Cc1cc(N2CCCCC2)c([N+](=O)[O-])cc1C#N`, which “lipid storage change, negative = inhibition” value is on record?
A: Its value is -18% (inactive).

Q: And the cell number change?
A: The cell number change was -3.02%.

Q: With `CCN(CC(=O)Nc1ccc(NC(C)=O)cc1)C(=O)CSc1ncnc2sc(C)c(C)c12` as the compound, how does the “lipid storage change, negative = inhibition” value read?
A: Its value is 4.57% (inactive).

Q: For `CC(=O)NCCc1nc2ccccc2n1Cc1ccccc1`, which “lipid storage change, negative = inhibition” value is on record?
A: The value was -4.21% (inactive).

Q: What about the cell number change of the same compound?
A: Its cell number change is 18.1%.

Q: Which results are given for `O=C(Nc1cccc(C(F)(F)F)c1)c1sc(Cl)nc1C(F)(F)F`?
A: Potency: 10.3 µM (active); cell number change: -10.2%

Q: For `O=C(O)CCc1nc(-c2cccs2)no1`, which “lipid storage change, negative = inhibition” value is on record?
A: The value was 1.61% (inactive).

Q: And the cell number change?
A: The cell number change was -23%.

Q: Which “lipid storage change, negative = inhibition” value does the source give for `Cc1nc(CNC(=O)CC2C(=O)NCCN2Cc2ccc(F)cc2)cs1` (centres undefined) here?
A: Its value is -3.08% (inactive).

Q: What about the cell number change of the same compound?
A: The cell number change was 20.2%.

Q: Which “lipid storage change, negative = inhibition” value does the source give for `COCCNC(=O)c1c(N)n(/N=C/c2ccc(F)cc2)c2nc3ccccc3nc12` here?
A: The value was 3.89% (inactive).

Q: What about the cell number change of the same compound?
A: Its cell number change is 21.5%.

Q: What does the source list for `COc1cc(NS(=O)(=O)c2ccc(N/C=C\C(=O)c3ccc(F)cc3)cc2)nc(OC)n1`?
A: lipid storage change, negative = inhibition: 10.9% (inactive); cell number change: 2.61%

Q: Which results are given for `CC(CCc1ccccc1)NC(=O)CN1CCN(c2ccc(O)cc2)CC1` (centres undefined)?
A: lipid storage change, negative = inhibition: -11.9% (inactive); cell number change: 0.962%

Q: What does the source list for `COc1cccc(NC(=O)CSc2nnnn2C2CCCC2)c1`?
A: Potency: 8.2 µM (active); cell number change: -5.13%

Q: For `CC(Oc1cc2oc(=O)c3c(c2cc1Cl)CCC3)C(=O)NCCCN1CCCC1=O` (centres undefined), which Potency is on record?
A: Its Potency is 1.64 µM (active).

Q: And the cell number change?
A: The cell number change was -19.6%.

Q: Which “lipid storage change, negative = inhibition” value does the source give for `CN(CCNC(=O)c1cn(C)c2ccc(S(=O)(=O)N3CCCC3)cc2c1=O)CCc1ccccc1` here?
A: The value was 22.9% (inactive).

Q: For `CN(C)S(=O)(=O)c1cccc(NC(=S)N2CCc3ccccc32)c1`, which “outcome” value is on record?
A: Its value is “inactive”.

Q: For `CSc1ccc(C(=O)C2CCCN(C(=O)c3cc4cc(F)ccc4[nH]3)C2)cc1` (centres undefined), which “lipid storage change, negative = inhibition” value is on record?
A: Its value is 10.5% (inactive).

Q: What about the cell number change of the same compound?
A: Its cell number change is 18.3%.

Q: For `COc1ccc(-c2cc(C(=O)O)[nH]n2)cc1OC`, which Potency is on record?
A: The Potency was 18.4 µM (active).

Q: And the cell number change?
A: Its cell number change is -22.4%.

Q: With `Cc1cc(C)nc(NS(=O)(=O)c2ccc(NC(=O)COc3ccccc3F)cc2)n1` as the compound, how does the “lipid storage change, negative = inhibition” value read?
A: Its value is 13.6% (inactive).

Q: What about the cell number change of the same compound?
A: Its cell number change is 12.7%.

Q: With `Cc1cccc(-c2ccc3ncnc(N(C)Cc4ccco4)c3c2)c1` as the compound, how does the “lipid storage change, negative = inhibition” value read?
A: The value was 17% (inactive).

Q: And the cell number change?
A: The cell number change was -20.6%.

Q: What does the source list for `O=C(NCCN1CCN(C(=O)c2cccc([N+](=O)[O-])c2)CC1)C(=O)NCc1ccc(Cl)cc1`?
A: Potency: 6.51 µM (active); cell number change: -18.5%

Q: For `O=C(c1ccc(CS(=O)Cc2ccccc2Cl)o1)N1CCN(c2ccccn2)CC1` (centres undefined), which “outcome” value is on record?
A: The value was “inactive”.

Q: For `COC(=O)c1ccc(-c2ccc(/C=N/N3C(=O)C4C5C=CC(C6CC56)C4C3=O)o2)cc1` (centres undefined), which Potency is on record?
A: Its Potency is 20.6 µM (active).

Q: And the cell number change?
A: Its cell number change is 4.78%.

Q: For `COCC(=O)N1CCN(c2cccc(Cl)c2)CC1`, which “lipid storage change, negative = inhibition” value is on record?
A: Its value is 11.4% (inactive).

Q: And the cell number change?
A: The cell number change was -20.3%.
